Results from PubChem BioAssay AID485364 (National Center for Advancing Translational Sciences (NCATS), 2010).
The campaign covered roughly 360,000 compounds. About 11,000 (3.1%) were called active. Another 4% or so got no clear call; they are omitted. Calls come from the whole dose curve; as a rule, active = well fitted inhibition curve with a large enough effect; inconclusive = small, poorly fitted or top-dose-only effect; inactive = no such curve, though single readings can be large or run the other way. The entries come from a sample that favours actives as a whole. Entries that show only a call come without a potency.

target: Schistosoma mansoni thioredoxin glutathione reductase (TGR) (UniProt Q962Y6); experiment: qHTS Assay for the Inhibitors of Schistosoma Mansoni Peroxiredoxins; conditions: purified TGR, DTNB reduction, TNB absorbance 405 nm; series mostly up to 114 µM; note: nearly all actives have a fitted effect of over 60% in size
Summary of the method: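 First, TGR (20 nM dispensed) and NADPH were mixed with compound. Second, a 15 min room-temperature incubation followed. Third, further NADPH and then DTNB were added to start the reaction. Finally, TNB absorbance was monitored kinetically.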
Potency is the fitted concentration of half-maximal effect.

Row | Structure (SMILES) | Potency
1 | COc1ccc(C(CNC(=O)c2ccc(S(=O)(=O)Nc3ccccc3F)cc2)N(C)C)cc1 (configuration not stated) | inactive
2 | Cc1cc(C)cc(NC(=O)Cc2csc(C)n2)c1 | inactive
3 | Cc1cc(C)c(NC(=O)CSc2nc3nccnc3c(=O)n2CCc2c[nH]c3ccccc23)c(C)c1 | inactive
4 | Cc1ccc(Cl)cc1NC(=O)C(C)n1nnc2sc(-c3ccccc3)cc2c1=O (configuration not stated) | inactive
5 | COc1ccc(C(C)=O)cc1COC(=O)Cn1cnc2ccccc2c1=O | 39.8 µM (active)
6 | COc1ccc(N2C(=O)C3C(C2=O)C(C(=O)c2ccccc2)N2CCCC32)cc1 (configuration not stated) | 22.4 µM (active)
7 | CCc1ccc(NC(=O)CCCc2nnc3n(CCCOC)c(=O)c4sccc4n23)cc1 | inactive
8 | COc1cc2ccccc2cc1C(=O)Nc1cccc(-c2nc3ccccc3o2)c1 | inactive
9 | COc1cccc(NC(=O)COC(=O)CCOc2ccccc2OC)c1 | inactive
10 | O=C(COc1ccc(Cl)cc1)Nc1ccccc1OCc1cc(=O)n2ccccc2n1 | inactive
11 | COc1ccc(-c2noc(-c3ccc(N4CCN(c5ccccc5)CC4)c([N+](=O)[O-])c3)n2)cc1OC | inactive
12 | COCCn1nnnc1C(c1cc2ccc(OC)cc2[nH]c1=O)N1CCc2ccccc2C1 (configuration not stated) | 44.7 µM (active)
13 | COc1ccc(C2c3c(oc4ccccc4c3=O)C(=O)N2Cc2ccc3c(c2)OCO3)cc1 (configuration not stated) | inactive
14 | Cc1ccc(CCNC(=O)c2ccc(CNS(=O)(=O)c3ccc(C)cc3)cc2)cc1 | inactive
15 | CC(CCc1ccccc1)NC(=O)c1cnc(Cl)c(Cl)c1 (configuration not stated) | inactive
16 | COc1ccc(Cl)cc1NC(=O)c1sc2nc3c(cc2c1N)CN(C)CC3 | inactive
17 | Cc1cccc(CC(=O)Nc2cccc(-c3cn4cccnc4n3)c2)c1 | inactive
18 | O=C(O)CCCn1c(=O)c2cccn2c2ccc(F)cc21 | inactive
19 | COCCNC(=O)c1ccc2c(c1)N(Cc1cccc(Cl)c1)C(=O)c1ccccc1S2(=O)=O | inactive
20 | CN(CC(=O)Nc1ccc(F)cc1)C(=O)c1ccc(-c2ccc(Cl)cc2)o1 | inactive
21 | COc1ccc(NC(=O)c2sc3nc(-c4cc5cccc(OC)c5oc4=O)[nH]c(=O)c3c2C)cc1 | inactive
22 | CC1=C(C)CC(C(=O)NC(C)CCc2ccccc2)C(C(=O)O)C1 (configuration not stated) | inactive
23 | CN(C)CCCN(C(=O)c1ccc(S(=O)(=O)N2CCCc3ccccc32)cc1)c1nc2ccc(F)cc2s1 | inactive
24 | O=C(NNC1CC(=O)N(c2cccc(Cl)c2)C1=O)c1cccnc1 (configuration not stated) | inactive
25 | Cn1nccc1C(=O)NC1CCCc2c1cnn2-c1ccccc1F (configuration not stated) | inactive
26 | O=C1CC(N2CCN(c3ccc(F)cc3)CC2)C(=O)N1c1ccccc1 (configuration not stated) | 50.1 µM (active)
27 | CCn1c(SC)nc(O)c(C(c2ccc(OC)c(O)c2)c2c(O)nc(SC)n(CC)c2=O)c1=O | 3.98 µM (active)
